Test [1] can be described thus: Nuclear factor erythroid 2-related factor 2/antioxidant responsive element (Nrf2/ARE) small molecule agonists: qHTS cell viability counter screen in human keratinocytes (AID 1919968; active = well fitted curve in the direction sought with a large enough effect in the repeat runs; an effect the other way counts as inactive or inconclusive; note: nearly all actives have a fitted effect of over 55% in size). The method, boiled down: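 Stably transfected HaCaT (KeratinoSens), 1,500/well. Test agents in DMSO were applied for 23 h, 37 C/5% CO2. CellTiter-Fluor was incubated 1 h before the fluorescence read.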

The nature of test [2]: Nuclear factor erythroid 2-related factor 2/antioxidant responsive element (Nrf2/ARE) small molecule agonists: luciferase reporter gene qHTS assay in human keratinocytes (AID 1919969). Note: nearly all actives have a fitted effect of over 35% in size. Note: potency is the fitted concentration of half-maximal effect.
Test [3] concerns the target Gonadotropin-releasing hormone receptor (Homo sapiens) (UniProt P30968). As to the kind of experiment: Human gonadotropin-releasing hormone receptor (GnRHR) small molecule agonists, calcium flux assay in GnRHR-HEK293 cells (AID 1920063). Note: nearly all actives have a fitted effect of over 35% in size. The method, boiled down:
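Stable human GnRHR HEK293 line. 18 h plating, then calcium dye for 1 h at 37 C. Agonist-mode compound addition from DMSO stocks; fluorescence monitored 3 min.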

In test [4] the target is KiSS-1 receptor (Homo sapiens) (UniProt Q969F8). Kind of test: Human kisspeptin (KISS1R) small molecule agonists, calcium flux assay in KISS1R-HEK293 cells (AID 1920064; active = well fitted curve in the direction sought with a large enough effect in the repeat runs; an effect the other way counts as inactive or inconclusive). A digest of the protocol: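 After overnight (18 h) culture at 37 C/5% CO2, human KISS1R-HEK293 cells received calcium dye for 1 h, then test compound; emission at 540 nm (excitation 480 nm) was tracked for 3 min.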

Test [5] can be described thus: p53 small molecule agonists, cell-based qHTS assay with human liver microsomes (AID 1963577). The method, boiled down:
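p53RE-bla cells, 4,000/well, compound added after 5 h, with human liver microsomes 0.5 mg/mL and NADPH 0.5 mg/mL final; 16 h at 37 C, then LiveBLAzer 2 h RT, fluorescence.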

Test [6] in a line: p53 small molecule agonists, cell-based qHTS assay with rat liver microsomes (AID 1963578). A digest of the protocol: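 p53RE-bla cells, 4,000/well, pre-incubated 5 h, then given compounds plus rat liver microsomes (0.5 mg/mL final) and NADPH (0.5 mg/mL final). Incubation 16 h at 37 C; beta-lactamase reporter read by LiveBLAzer fluorescence after 2 h at room temperature.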
A short description of test [7]: p53 small molecule agonists, cell-based qHTS assay with human liver microsomes: qHTS cell viability counter screen (AID 1963579). Note: nearly all actives have a fitted effect of over 45% in size. Note: potency is the fitted concentration of half-maximal effect. A digest of the protocol:
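p53RE-bla cells, 4,000/well, dosed 5 hours after plating, with human liver microsomes (0.5 mg/mL final) plus NADPH (0.5 mg/mL final), 16 hours at 37 C. Viability read as CellTiter-Glo luminescence after 30 min at room temperature.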

The nature of test [8]: p53 small molecule agonists, cell-based qHTS assay with rat liver microsomes: qHTS cell viability counter screen (AID 1963580). Note: nearly all actives have a fitted effect of over 45% in size. The method, boiled down: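 Luminescent ATP readout (CellTiter-Glo, 30 min at room temperature) reports viability of p53RE-bla HCT-116 cells after 16 h at 37 C with test compounds under metabolic activation by rat liver microsomes and NADPH at 0.5 mg/mL final each.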

Test [9] can be described thus: p53 small molecule agonists, cell-based qHTS assay: qHTS cell viability counter screen (AID 1963581). Note: nearly all actives have a fitted effect of over 45% in size. A digest of the protocol: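 qHTS counter screen: 16 h compound exposure at 37 C of p53RE-bla HCT-116 cells (4,000 per well, seeded 5 h prior), cell viability by ATP luminescence.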
Test [10] is described as follows: p53 small molecule agonists, cell-based qHTS assay (AID 1963582; active = well fitted activation curve with a large enough effect in the signal ratio in the repeat runs, not every such curve was filed as active; the % refers to the signal ratio). The method, boiled down:
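Measured: fluorescence from cleaved LiveBLAzer substrate. System: p53RE-bla cells, 16 h compound treatment at 37 C, 2 h substrate step at room temperature.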

Test [11] concerns the target 5-hydroxytryptamine receptor 2A (Homo sapiens) (UniProt P28223). Kind of test: 5-hydroxytryptamine receptor 2A (HTR2A) small molecule antagonists, cell-based qHTS assay (AID 1963586). Note: nearly all actives have a fitted effect of over 45% in size. A digest of the protocol:
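CHO cells stably expressing human HTR2A were plated for 18 h at 37 C, then loaded with calcium dye for 1 h. Compounds were preincubated 5 min at room temperature before DOI (4 nM solution) was added. Kinetic fluorescence was read for 3 min.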

For test [12] the target is unchanged. As to the kind of experiment: 5-hydroxytryptamine receptor 2A (HTR2A) small molecule agonists, cell-based qHTS assay (AID 1963587). Note: nearly all actives have a fitted effect of over 30% in size. The method, boiled down: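 HTR2A-CHO cells, plated 18 h at 37 C/5% CO2, dye-loaded 1 h at 37 C; compounds in DMSO added by pin tool (agonist mode). Intracellular calcium flux read as kinetic fluorescence on FDSS over 2 min at 1 s intervals.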

Test [13] concerns the target Muscarinic acetylcholine receptor M1 (Homo sapiens) (UniProt P11229). Kind of test: Cholinergic receptor muscarinic 1 (CHRM1) small molecule antagonists, cell-based qHTS assay (AID 1963588). Note: nearly all actives have a fitted effect of over 40% in size. The method, boiled down: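 Compounds were tested at 15 concentrations in three independent runs. Dye-loaded CHRM1-CHO cells were exposed 5 min at room temperature before stimulation by acetylcholine added at 50nM. Intracellular calcium was read kinetically on FDSS for 3 min.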

For test [14] the target is unchanged. Kind of test: Cholinergic receptor muscarinic 1 (CHRM1) small molecule agonists, cell-based qHTS assay (AID 1963589). Note: nearly all actives have a fitted effect of over 35% in size. A digest of the protocol:
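Kinetic fluorescence (1 s intervals) of calcium-sensitive dye in human M1 CHO cells after compound addition; cells pre-incubated 18 h at 37 C/5% CO2 and dye-loaded 1 h.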

The nature of test [15]: cAMP Responsive Elements (CRE) small molecule agonists, cell-based qHTS assay (AID 1963590). A digest of the protocol: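 Test agents in DMSO were incubated 3 h at 37 C/5% CO2 with CRE-bla HEK 293T cells seeded 18 h earlier; LiveBLAzer B/G FRET substrate was added and read after 2 h at room temperature.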
Test [16] is described as follows: cAMP Responsive Elements (CRE) small molecule antagonists, cell-based qHTS assay (AID 1963591; active = well fitted inhibition curve with a large enough effect in the signal ratio in the repeat runs, not every such curve was filed as active; the % refers to the signal ratio). The method, boiled down: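 Reporter line CRE-bla HEK 293T in dialyzed-FBS DMEM; cells preincubated 18 h, treated 3 h with compound plus NKH477 (0.25 uM final); LiveBLAzer FRET, 2 h RT.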
Test [17] addresses D(2) dopamine receptor (Homo sapiens) (UniProt P14416). As to the kind of experiment: Dopamine D2 receptor (DRD2) small molecule antagonists, cell-based qHTS assay (AID 1963595; active = well fitted inhibition curve with a large enough effect in the signal ratio in the repeat runs, with a control signal flat; the % refers to the signal ratio). A digest of the protocol: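 HEK293 cells stably expressing DRD2, preincubated with 0.1 mM Ro20-1724 and compounds 10 min, were stimulated with 200 nM NKH477 plus 12 nM quinpirole for 30 min at room temperature; cAMP measured by HTRF (665/620 nm).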

A short description of test [18]: G protein-coupled receptor (GPCR) small molecule agonists, calcium flux assay: HEK293 wild type cell line counter screen (AID 1920065). The method, boiled down:
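Following 18 h incubation at 37 C/5% CO2, plates got calcium dye for 1 h; compounds, ATP or DMSO were then pinned in and fluorescence followed kinetically (480/540 nm).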

For test [19], the target named is Beta-2 adrenergic receptor (Homo sapiens) (UniProt P07550). Kind of test: Adrenergic beta2 receptor (ADRB2) small molecule antagonists, cell-based qHTS assay (AID 1963592). Note: series mostly up to about 92 µM; nearly all actives have a fitted effect of over 50% in size. The method, boiled down:
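Assay format: CHO-ADRB2 cells, 18-20hr seeding at 37C/5% CO2, then compound plus 1nM isoproterenol agonist mix for 0.5hr RT. Homogeneous time-resolved fluorescence cAMP detection after 1hr, expressed as 665/615 nm ratio.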

Test [20] has as its target D(2) dopamine receptor (Homo sapiens) (UniProt P14416). Kind of test: Dopamine D2 receptor (DRD2) small molecule agonists, cell-based qHTS assay (AID 1963594). Note: nearly all actives have a fitted effect of over 35% in size. The method, boiled down: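 HEK293 cells stably expressing DRD2 were cultured 24 h at 37 C, then given Ro20-1724 (0.1 mM final) and compounds for 10 min at room temperature. NKH477 (200nM) was then added for 30 min. cAMP was read by HTRF.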

Where “and” joins values, the source holds several entries; their conditions need not be identical. Identical values can stand only once. Results filed as inconclusive are left out. A structure can be active in one record and inactive in another. Calls of active or inactive are those of the source. Unless noted, calls come from the whole dose curve.

Sequence of D(2) dopamine receptor (Homo sapiens) (P14416 whole entry, looked up): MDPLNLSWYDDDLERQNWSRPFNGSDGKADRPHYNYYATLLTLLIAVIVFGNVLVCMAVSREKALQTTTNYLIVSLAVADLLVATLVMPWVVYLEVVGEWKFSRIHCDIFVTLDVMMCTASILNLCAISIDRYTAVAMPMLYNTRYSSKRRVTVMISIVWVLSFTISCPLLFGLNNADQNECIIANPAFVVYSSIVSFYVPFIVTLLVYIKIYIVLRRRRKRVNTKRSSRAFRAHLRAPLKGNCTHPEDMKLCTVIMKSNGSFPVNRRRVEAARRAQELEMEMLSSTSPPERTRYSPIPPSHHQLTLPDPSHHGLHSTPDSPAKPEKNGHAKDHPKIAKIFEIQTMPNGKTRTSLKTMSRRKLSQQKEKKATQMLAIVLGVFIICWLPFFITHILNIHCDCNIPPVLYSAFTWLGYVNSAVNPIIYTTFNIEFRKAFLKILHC
Sequence of KiSS-1 receptor (Homo sapiens) (Q969F8 whole entry, looked up): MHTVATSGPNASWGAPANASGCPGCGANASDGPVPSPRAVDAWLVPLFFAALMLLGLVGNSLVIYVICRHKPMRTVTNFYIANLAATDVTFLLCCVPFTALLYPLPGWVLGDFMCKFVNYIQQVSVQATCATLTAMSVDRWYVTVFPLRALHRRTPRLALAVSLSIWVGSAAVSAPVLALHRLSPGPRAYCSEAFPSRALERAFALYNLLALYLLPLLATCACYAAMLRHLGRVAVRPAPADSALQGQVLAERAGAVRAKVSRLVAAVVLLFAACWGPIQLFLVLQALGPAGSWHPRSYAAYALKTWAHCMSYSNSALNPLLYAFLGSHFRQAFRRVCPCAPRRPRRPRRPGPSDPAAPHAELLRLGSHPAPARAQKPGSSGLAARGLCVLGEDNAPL
Sequence of Gonadotropin-releasing hormone receptor (Homo sapiens) (P30968 whole entry, looked up): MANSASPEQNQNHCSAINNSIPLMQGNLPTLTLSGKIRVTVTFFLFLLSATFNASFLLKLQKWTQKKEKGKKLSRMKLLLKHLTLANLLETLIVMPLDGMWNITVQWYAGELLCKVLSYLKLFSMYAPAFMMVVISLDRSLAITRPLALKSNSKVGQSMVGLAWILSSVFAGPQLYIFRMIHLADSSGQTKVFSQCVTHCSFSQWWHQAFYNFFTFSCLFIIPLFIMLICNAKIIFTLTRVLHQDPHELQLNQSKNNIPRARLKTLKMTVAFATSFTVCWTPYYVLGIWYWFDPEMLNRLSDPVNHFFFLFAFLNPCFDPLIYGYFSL
Sequence of 5-hydroxytryptamine receptor 2A (Homo sapiens) (P28223 whole entry, looked up): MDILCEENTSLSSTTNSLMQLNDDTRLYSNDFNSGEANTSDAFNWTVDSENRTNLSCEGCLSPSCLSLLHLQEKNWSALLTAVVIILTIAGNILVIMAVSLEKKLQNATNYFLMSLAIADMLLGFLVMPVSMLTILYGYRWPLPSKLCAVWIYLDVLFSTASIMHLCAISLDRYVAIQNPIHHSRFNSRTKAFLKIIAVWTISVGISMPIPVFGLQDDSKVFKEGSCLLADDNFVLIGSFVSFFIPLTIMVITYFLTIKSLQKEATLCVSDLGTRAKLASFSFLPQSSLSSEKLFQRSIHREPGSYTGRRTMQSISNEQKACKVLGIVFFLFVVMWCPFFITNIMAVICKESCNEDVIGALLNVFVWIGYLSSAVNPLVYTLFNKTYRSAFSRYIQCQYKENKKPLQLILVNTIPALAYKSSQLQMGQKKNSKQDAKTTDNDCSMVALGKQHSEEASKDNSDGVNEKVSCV
Sequence of Beta-2 adrenergic receptor (Homo sapiens) (P07550 whole entry, looked up): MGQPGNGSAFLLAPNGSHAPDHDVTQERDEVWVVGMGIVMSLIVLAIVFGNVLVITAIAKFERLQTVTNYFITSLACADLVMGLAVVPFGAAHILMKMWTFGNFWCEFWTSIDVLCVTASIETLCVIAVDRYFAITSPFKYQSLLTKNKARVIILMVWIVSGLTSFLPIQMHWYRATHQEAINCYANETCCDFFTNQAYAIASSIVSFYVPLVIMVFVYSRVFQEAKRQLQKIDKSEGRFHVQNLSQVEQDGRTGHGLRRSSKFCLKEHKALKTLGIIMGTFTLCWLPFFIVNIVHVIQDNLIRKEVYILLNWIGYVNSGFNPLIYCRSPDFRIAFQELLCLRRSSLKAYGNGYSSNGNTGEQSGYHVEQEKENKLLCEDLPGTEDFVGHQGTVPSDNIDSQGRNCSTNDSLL
Sequence of Muscarinic acetylcholine receptor M1 (Homo sapiens) (P11229 whole entry, looked up): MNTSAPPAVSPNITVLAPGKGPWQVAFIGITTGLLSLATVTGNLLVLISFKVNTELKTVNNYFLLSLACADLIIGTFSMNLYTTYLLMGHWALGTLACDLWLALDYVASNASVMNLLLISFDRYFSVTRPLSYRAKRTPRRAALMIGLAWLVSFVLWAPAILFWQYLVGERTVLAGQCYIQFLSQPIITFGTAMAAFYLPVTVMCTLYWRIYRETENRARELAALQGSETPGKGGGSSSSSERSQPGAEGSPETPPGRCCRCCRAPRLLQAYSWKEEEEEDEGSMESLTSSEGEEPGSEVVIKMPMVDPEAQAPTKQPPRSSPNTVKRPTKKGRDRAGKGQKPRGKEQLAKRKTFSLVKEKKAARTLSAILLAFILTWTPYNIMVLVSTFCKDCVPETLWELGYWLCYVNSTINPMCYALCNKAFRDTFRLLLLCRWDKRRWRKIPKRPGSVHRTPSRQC

Turning to `NC(=O)CCl`, the Potency entry in test [1], in [3], in test [4], in test [5], in test [6] and in test [7] was “inactive” throughout. Besides, the Potency result in test [8], in test [9], in [10], in test [11], in [12] and in test [13] was “inactive” throughout. The Potency result in test [14], in [15], in test [16] and in test [17] was “inactive” each time. In addition, the Potency in test [2] was 61.1 µM (active).
Regarding `OCCN(CCO)CCO`, the Potency result in [1], in [2], in [3], in test [4], in [18] and in [7] was “inactive” in each case. Besides, the Potency result in test [9], in test [11], in test [12], in [14], in [15] and in test [16] was “inactive” each time. The Potency result in [19] and in [20] was “inactive” each time.
As to `C=CCCl`, the Potency entry in [1], in test [2], in test [3], in test [4], in test [5] and in [6] was “inactive” each time. For the same molecule, the Potency result in test [7], in [8], in test [9], in test [11], in [12] and in test [13] was “inactive” throughout. The Potency result in test [14], in test [15], in test [16], in [19], in test [20] and in [17] was “inactive” throughout.
On to `Oc1ccc(Cl)cc1Cl`, for which the Potency result in test [1], in test [2], in test [3], in test [4], in test [5] and in test [6] was “inactive” each time. Besides, the Potency result in test [7], in test [8], in test [9], in test [10], in test [11] and in [12] was “inactive” in each case. The Potency result in test [13], in test [14], in test [15], in [16], in test [19] and in test [17] was “inactive” in each case.
For the molecule `Cc1cc(-c2ccc(N)c(C)c2)ccc1N`, the Potency result in [1], in test [2], in test [3], in test [4], in test [5] and in test [6] was “inactive” each time. The Potency result in test [8], in [9], in test [10], in test [11], in test [12] and in test [13] was “inactive” each time. Also, the Potency result in test [14], in test [15], in [16], in test [20] and in test [17] was “inactive” throughout. Further, in test [7], the Potency result is “inactive and 4.07 µM (active)”.
For the molecule `Fc1cc(Br)ccc1CBr`, the Potency entry in test [1], in test [2], in test [3], in [4], in test [5] and in test [6] was “inactive” throughout. Further, the Potency result in test [7], in test [8], in test [9], in test [10], in test [11] and in test [12] was “inactive” throughout. In addition, the Potency result in test [13], in test [14], in test [15], in test [16], in [19] and in test [20] was “inactive” each time.
Consider `Cc1[nH]c(=O)n(C(C)(C)C)c(=O)c1Cl`, for which the Potency result in [1], in test [2], in test [3], in test [4], in [18] and in [8] was “inactive” throughout. The Potency entry in [9], in test [11], in test [12], in test [13], in test [14] and in test [15] was “inactive” each time. The Potency entry in [16], in test [19], in [20] and in test [17] was “inactive” throughout.
For the molecule `N#Cc1ccc(Cl)cc1`, the Potency result in [1], in test [2], in test [3], in test [4], in [5] and in [6] was “inactive” throughout. Besides, the Potency result in [7], in test [8], in test [9], in [10], in test [11] and in test [12] was “inactive” each time. The Potency result in [13], in test [14], in [15], in test [16], in test [19] and in test [20] was “inactive” each time. For the same molecule, in test [17], the Potency result is “inactive”.
